Assay outcomes: PubChem, National Center for Advancing Translational Sciences (NCATS)
HepG2 viability = kills HepG2 cells in TGF-b inhibitor counter-screen. HepG2 CAGA-GFP viability, ATP luminescence, 18 h. Potency, µM (titrated, usually from 46.1 µM), for the others: at the highest dose activity change, negative = cytotoxicity, hits mostly cytotoxic. 410,000 tested, 0.76% active. AID 588856
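HepG2 CAGA-GFP cells (1000/well, DMEM with 1% FBS) received compound, then TGF-beta at 500 pg/mL final, and were incubated 18 hours at 37 degrees C. Viability was read by CellTiter-Glo luminescence. Media-only wells were set as complete cell-killing and DMSO as no toxicity.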
DT40 TDP1 CPT = growth inhibition of DT40 Tdp1-/-;hTDP1 cells with camptothecin (screen for TDP1 inhibitors) | chicken DT40 Tdp1-/-;hTDP1 cells + 20 nM CPT, ATP luminescence, 48 h | 420,000 tested, 12% active | Potency, µM (series often up to 46.2 µM), without a hit: at the highest dose activity change, negative = growth inhibition, usual class: inhibitors; further: on the % scale 0 is the no-effect control and ±100 the full control effect; nearly all actives have a fitted effect of over 55% in size
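Chicken DT40 Tdp1-/- cells stably complemented with human TDP1 were seeded at 400 cells/well in medium containing 20 nM camptothecin, exposed to pin-transferred compounds, and grown at 37 °C for at least 48 hr. Viability was read as ATP luminescence.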
TDP1 cell noCPT = qHTS for Inhibitors of human tyrosyl-DNA phosphodiesterase 1 (TDP1): qHTS in cells in absence of CPT; DT40 Tdp1-/- hTDP1 cells, no CPT, ATP luminescence, 48 h; Potency, µM (top dose mostly 46.2 µM), for the others: at the highest dose activity change, negative = growth inhibition, actives largely listed as inhibitors; 420,000 tested, 15% active; AID 686978, 2013; further: on the % scale 0 is the no-effect control and ±100 the full control effect; nearly all actives have a fitted effect of over 55% in size
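No-CPT arm: Tdp1-/-;hTDP1 DT40 cells (400/well) plus compounds, incubated ≥48 hr at 37 °C. Readout CellTiter-Glo luminescence.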
TGFb SMAD3 inh = TGF-b pathway inhibition | HepG2 CAGA-GFP TGF-b/SMAD3 reporter, GFP fluorescence, 18 h; TGF-beta stimulated, 500 pg/mL final | Potency, µM (highest dose often 46.1 µM), without a hit: top-dose activity, negative = inhibition, usual class: inhibitors | 410,000 tested, 1.2% active; further: on the % scale 0 is the no-effect control and ±100 the full control effect; nearly all actives have a fitted effect of over 65% in size
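Read-out: total well GFP (ex488/em500-530) summed from mean per-cell fluorescence. Cells: HEPG2 CAGA-GFP, 1% FBS DMEM, 18 h at 37 degrees C with 500 pg/mL final TGF-beta. Unstimulated wells served as the full-inhibition control; stimulated DMSO wells = 0%.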
HT1080NT lethal = kills 2HG-producing HT-1080-NT fibrosarcoma cells | Potency, µM (series often up to 46.1 µM), without a hit: at the highest dose activity, negative = less viability, most hits filed as cytotoxic | AID 686970 | 360,000 tested, 1.6% active | HT-1080-NT fibrosarcoma viability, CellTiter-Glo ATP luminescence, 48 h;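 further: NT is the 2HG producing partner of a matched IDH1 knockdown line; 0% = DMSO-treated cells and -100% = media-only wells without cells; nearly all actives have a fitted effect of over 55% in size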
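Viability by CellTiter-Glo luminescence after 48 h compound exposure at 37C of HT-1080-NT cells (750/well, RPMI, 5% FBS). % activity scaled between DMSO wells and medium-only wells, then curve-fitted and categorized by curve class.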
HT1080 IDH1KD tx = toxicity to HT-1080 IDH1 knockdown cells (counter line) | HT-1080 IDH1 knockdown viability, ATP luminescence, 48 h | Potency, µM (titrated, usually from 46.1 µM), without a hit: at the highest dose activity, negative = toxicity, usual class: cytotoxic | 360,000 tested, 2% active;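 further: 0% = DMSO wells and -100% = cell-free medium wells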
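CellTiter-Glo luminescence after 48 h compound exposure at 37 degrees C of IDH1-knockdown HT-1080 cells in 5% FBS RPMI. %Activity scaled between DMSO wells and cell-free media wells, with curves fitted and assigned curve classes.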
Numbers without * were called inactive; ? = inconclusive; . = no result given; ! = a repeat was not active; [ ] = remark or other dose. Sampled rows, rich in hits. Any-hit rate of the full collection: about 17%. The call rests on the fitted dose curve; in most records, active means well fitted curve in the direction sought with a large enough effect; inconclusive means small, poorly fitted or top-dose-only effect, or another doubt; inactive means no such curve, though single readings can be large; an effect the other way counts as inactive or inconclusive. Potency means the concentration at half of the fitted maximal effect.

SMILES | HepG2 viability | DT40 TDP1 CPT | TDP1 cell noCPT | TGFb SMAD3 inh | HT1080NT lethal | HT1080 IDH1KD tx
Cc1nc2cnc(N(C)C)nc2n(CCc2ccccc2)c1=O | . | 5.2µM* | 8.2µM* | . | . | .
CCc1ccc(CNC(=O)C2CCCN(S(=O)(=O)c3ccc4c(ccn4C)c3)C2)cc1 (centres undefined) | -30% | 21µM* | 15µM* | ? | . | .
O=C1c2ccccc2C(=O)C1c1ccc(Cl)cc1 | -4% | 3% | 2% | 11% | 12% | 13%
C[C@@H]1C[C@@H](CC(=O)NCC2Cc3cccc(-c4ccncc4)c3O2)NC(=S)N1 (some centres undefined) | . | -24% | -19% | . | . | .
COc1cccc(NC(=O)N(C)C[C@@H]2OCc3cnnn3CCCC(=O)N([C@H](C)CO)C[C@@H]2C)c1 | 17% | 2% | -4% | 14% | 3% | 5%
CC(=O)Oc1ccc(-c2csc(Nc3ccccn3)n2)cc1 | -13% | 16µM* | 7.3µM* | -23% | -20% | ?
CCOC(=O)c1ccc(N/C=C/C(=O)C(C)(C)C)cc1 | -25% | -12% | -14% | 10% | -2% | -1%
CCn1c(SCC(=O)Nc2cc(OC)c(OC)c(OC)c2)nnc1-c1cccs1 | -14% | ? | 21µM* | -24% | -24% | 0%[9.24 µM]
CCCCn1c(=N)n(CC(=O)C(C)(C)C)c2ccccc21 | -21% | 23µM* | ? | -18% | -26% | ?
CCN(CC)C(=O)CSc1nnc(-c2ccccc2)n1-c1ccccc1 | -5% | ? | ? | 0% | 5% | 0%
COc1ccc(-c2noc(-c3ccc(N4CCN(c5ccccc5OC)CC4)c([N+](=O)[O-])c3)n2)cc1 | -44% | 1% | 3% | ? | . | .
COc1cccc(-c2sc3ccc(OC)cc3c2-c2ccc(OCCN3CCOCC3)cc2)c1 | -28% | 16µM* | ? | 0% | -27% | ?
COc1cccc(-n2c(=O)c3sc4ccccc4c3n(CC(=O)Nc3ccccc3C)c2=O)c1 | -15% | 6% | -15% | ? | . | .
COc1ccccc1C(=O)NC(C)c1ccc(-n2ccnc2)cc1 (centres undefined) | 7% | -21% | 0% | 29% | 2% | -7%
CC(C)C(=O)N1CCN(c2ccc(NC(=O)c3cccs3)cc2Cl)CC1 | -30% | 23µM* | 13µM* | -14% | -16% | -11%
Cc1cccc(-n2ccnc2SCC(=O)Nc2nccs2)c1C | -9% | ? | 16µM* | -11% | -7% | -6%
CCOCCCn1c(=N)c(C(=O)NCc2ccco2)cc2c(=O)n3ccccc3nc21 | 0% | -2% | -17% | ? | . | .
Cc1ccc2c(c1)c(C)c(C)n2CC(O)Cn1nc(C)c(Br)c1C (centres undefined) | 16µM* | -27% | ? | ? | 16µM* | ?
O=C(c1ccc(COc2ccccc2Cl)o1)N1CCN(Cc2ccc3c(c2)OCO3)CC1 | -25% | 16µM*! | 21µM* | 3% | ? | ?
Cc1ccc(/C=N/NC(=O)c2ccc(NC(=O)c3ccccc3Cl)cc2)o1 | 0% | 7% | -15% | 0% | 0% | -1%
COc1cccc(CN2CCN(C(=O)c3ccc(-c4ccccc4)cc3)CC2)c1OC | -19% | ? | -3% | -12% | 0% | -11%
COC(=O)c1ccccc1OCc1cccc(C)n1 | 7% | 0% | -17% | -3% | 3% | 9%
CC(C)CC(=O)NC(c1cccs1)c1ccc2cccnc2c1O (centres undefined) | 9% | 2.9µM* | 0.58µM* | ? | ? | ?
Cc1ccc(OCC(=O)N/N=C/C=C/c2ccco2)cc1 | -25% | 8.2µM* | 7.3µM* | -29% | -3% | -3%
COc1ccc(Cl)cc1Nc1ccc2cc(S(=O)(=O)N3CCCCC3)ccc2n1 | -9% | ? | ? | -17% | . | .
SMILES | HepG2 viability | DT40 TDP1 CPT | TDP1 cell noCPT | TGFb SMAD3 inh | HT1080NT lethal | HT1080 IDH1KD tx
CCN(CC)c1cc2c(cc1F)c(=O)c(S(=O)(=O)c1cccc(C)c1)cn2C | -10% | ? | ? | ? | . | .
Cc1ccc(-n2c(-c3ccc(Br)cc3)nc3c(cnn3-c3ccccc3)c2=O)cc1 | 1% | ? | 21µM* | ? | . | .
COc1ccc(C(=O)c2c(N)c(-c3nc(-c4ccccc4)cs3)c3ccccn23)cc1 | -17% | ? | ? | 8% | . | .
CCOc1ccc2c(c1)N(C(=O)CN1C(=O)CCC1=O)C(C)(C)C=C2C | 17% | ? | ? | ? | 10% | 10%
O=C(NCC(c1ccco1)N1CCc2ccccc2C1)c1ccc(Br)cc1 (centres undefined) | 0% | ? | 23µM* | -29% | 6% | 1%
Cc1ccc(C2=NOC(=O)/C2=C\c2ccccc2)cc1 | -39% | ? | ? | ? | 2% | -2%
CC(=NNC(=S)N1CC2CCC(CC2)C1)c1cnccn1 | -49% | -113% | -116% | 3.2µM* | ? | ?
COc1ccc(Cn2c(/C=C/c3ccccc3)nc3ccccc32)cc1 | -60% | ? | -27% | ? | 11µM* | ?
C/C(=C\c1ccc(F)cc1)C(=O)c1c(C)cc(C)[nH]c1=O | -3% | -9% | ? | 13% | 12% | 0%
CO/N=C\CC(=O)Nc1ccc(F)cc1 | -42% | -1% | -6% | -6% | 8% | 2%
CC(=O)Nc1cccc(/C(C)=N/Nc2ccc(S(=O)(=O)Nc3ccccc3C(=O)O)cc2[N+](=O)[O-])c1 | 1% | -15% | -13% | ? | 6% | 3%
Cc1ccc(C(=O)Nc2cccc(-c3nc4cccnc4s3)c2C)cc1 | -15% | ? | ? | ? | . | .
C/C=C(/C)C(=O)O[C@H]1[C@@H](O)c2c(ccc3ccc(=O)oc23)OC1(C)C | -38% | ? | -29% | 24% | -2% | -3%
CCN1c2ccccc2-c2nc(SCC(=O)Nc3cccc(C)c3C)ncc2S1(=O)=O | 0% | ? | 21µM* | -5% | . | .
Cc1cccc(C(=O)NCC2Cc3cc(F)cc(-c4cnccn4)c3O2)n1 (centres undefined) | . | 3%[9.04 µM] | ? | . | . | .
